In article PMC4081100, “A DNA-binding-site landscape and regulatory network analysis for NAC transcription factors in Arabidopsis thaliana”:

What was measured:
Assay in all cases: universal protein binding microarray (PBM); transcription factors of Arabidopsis thaliana; high values mean tight binding
Conditions in all cases: protein: recombinant; tags: GST; chain copies: 2; dsDNA, one strand shown
[1] = target: T1, GST-ANAC092(1-176) (Arabidopsis thaliana, UniProt Q9FKA0 1-176)
T1 sequence: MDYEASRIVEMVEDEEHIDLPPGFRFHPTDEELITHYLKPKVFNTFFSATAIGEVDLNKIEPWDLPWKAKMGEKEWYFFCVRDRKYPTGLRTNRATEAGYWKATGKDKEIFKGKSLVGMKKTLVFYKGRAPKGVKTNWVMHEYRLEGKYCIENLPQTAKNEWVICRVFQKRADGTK
Procedure, shortened: (§1)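 Binding is expressed as the normalised enrichment score (E-score). Proteins carrying a GST tag, whether NAC-domain, full-length or DNA-binding-domain forms, were induced in cells, and zinc acetate was added for zinc-finger proteins. After purification on glutathione–Sepharose 4B and quantification by A280 or anti-GST western blot, each was applied in duplicate at 200 to 500 nM final to custom all-10-mer Agilent 4 × 180K arrays made double-stranded by primer extension. Gapped and ungapped 8-mers were scored.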

[2] = target: GST-NTL6(1-168) (Arabidopsis thaliana, UniProt Q9SCK6 1-168)
Procedure, shortened: as §1

[3] = target: T2, GST-ANAC019 NAC domain (Arabidopsis thaliana, UniProt Q9C932 14-162)
T2 sequence: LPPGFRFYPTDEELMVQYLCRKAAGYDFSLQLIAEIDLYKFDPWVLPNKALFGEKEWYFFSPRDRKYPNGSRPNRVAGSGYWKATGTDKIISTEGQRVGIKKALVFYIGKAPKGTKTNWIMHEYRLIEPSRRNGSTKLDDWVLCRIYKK
Procedure, shortened: as §1

[4] = target: T3, GST-ANAC055(1-171) (Arabidopsis thaliana, UniProt Q9LDY8 1-171)
T3 sequence: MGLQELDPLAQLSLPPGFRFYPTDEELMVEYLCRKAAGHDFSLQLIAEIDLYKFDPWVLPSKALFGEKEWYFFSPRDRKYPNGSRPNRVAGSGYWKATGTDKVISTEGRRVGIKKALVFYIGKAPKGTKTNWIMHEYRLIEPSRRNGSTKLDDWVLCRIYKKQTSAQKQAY
Procedure, shortened: as §1

[5] = target: T4, GST-ATAF1 NAC domain (Arabidopsis thaliana, UniProt Q39013 7-158)
T4 sequence: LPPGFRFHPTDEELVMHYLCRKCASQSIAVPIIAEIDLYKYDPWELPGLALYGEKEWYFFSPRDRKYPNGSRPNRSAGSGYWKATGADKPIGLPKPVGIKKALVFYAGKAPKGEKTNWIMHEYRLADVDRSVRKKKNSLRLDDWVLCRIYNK
Procedure, shortened: as §1

[6] = target: T5, GST-ANAC092(1-285) full length (Arabidopsis thaliana, UniProt Q9FKA0 1-285)
T5 sequence: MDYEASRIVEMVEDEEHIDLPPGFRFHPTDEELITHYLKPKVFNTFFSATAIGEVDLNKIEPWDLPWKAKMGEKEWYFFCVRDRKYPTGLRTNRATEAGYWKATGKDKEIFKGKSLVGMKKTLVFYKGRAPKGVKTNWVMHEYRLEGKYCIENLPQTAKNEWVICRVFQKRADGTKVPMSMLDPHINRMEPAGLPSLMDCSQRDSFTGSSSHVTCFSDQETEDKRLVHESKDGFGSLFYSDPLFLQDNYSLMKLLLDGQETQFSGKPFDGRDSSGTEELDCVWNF
Procedure, shortened: as §1

[7] = target: T6, GST-NAP(1-166) (Arabidopsis thaliana, UniProt O49255 1-166)
T6 sequence: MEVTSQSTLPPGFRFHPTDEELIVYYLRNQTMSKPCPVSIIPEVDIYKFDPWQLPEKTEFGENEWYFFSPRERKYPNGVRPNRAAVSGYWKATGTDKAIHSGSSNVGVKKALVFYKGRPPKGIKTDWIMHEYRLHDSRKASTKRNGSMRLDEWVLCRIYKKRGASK
Procedure, shortened: as §1

[8] = target: T7, GST-NST2(1-184) (Arabidopsis thaliana, UniProt Q9M274 1-184)
T7 sequence: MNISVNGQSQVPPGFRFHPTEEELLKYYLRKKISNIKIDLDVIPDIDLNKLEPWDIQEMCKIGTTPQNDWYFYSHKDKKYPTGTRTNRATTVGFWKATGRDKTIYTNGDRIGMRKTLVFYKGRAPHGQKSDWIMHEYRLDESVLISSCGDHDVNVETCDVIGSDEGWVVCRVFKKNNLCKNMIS
Procedure, shortened: as §1

[9] = target: T8, GST-SND1(1-203) (Arabidopsis thaliana, UniProt Q9LPI7 1-203)
T8 sequence: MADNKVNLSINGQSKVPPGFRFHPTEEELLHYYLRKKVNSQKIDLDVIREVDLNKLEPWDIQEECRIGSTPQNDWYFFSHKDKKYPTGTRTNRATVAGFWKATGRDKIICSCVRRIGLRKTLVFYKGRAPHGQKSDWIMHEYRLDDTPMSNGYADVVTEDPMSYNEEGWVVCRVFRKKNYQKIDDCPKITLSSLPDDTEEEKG
Procedure, shortened: as §1

[10] = target: T9, GST-VND3 NAC domain (Arabidopsis thaliana, UniProt Q9FH59 12-162)
T9 sequence: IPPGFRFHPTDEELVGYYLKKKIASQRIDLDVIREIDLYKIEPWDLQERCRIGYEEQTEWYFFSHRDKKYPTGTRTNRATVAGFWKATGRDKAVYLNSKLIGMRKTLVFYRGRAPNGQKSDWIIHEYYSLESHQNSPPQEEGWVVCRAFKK
Procedure, shortened: as §1

[11] = target: T10, GST-VND7 NAC domain (Arabidopsis thaliana, UniProt Q9C8W9 9-158)
T10 sequence: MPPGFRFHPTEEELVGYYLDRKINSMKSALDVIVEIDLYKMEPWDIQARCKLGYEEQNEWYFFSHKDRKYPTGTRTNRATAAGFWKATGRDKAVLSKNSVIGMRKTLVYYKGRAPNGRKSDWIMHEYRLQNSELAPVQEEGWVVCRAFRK
Procedure, shortened: as §1

[12] = target: T11, GST-NTL8 NAC domain (Arabidopsis thaliana, UniProt Q9XIN7 14-156)
T11 sequence: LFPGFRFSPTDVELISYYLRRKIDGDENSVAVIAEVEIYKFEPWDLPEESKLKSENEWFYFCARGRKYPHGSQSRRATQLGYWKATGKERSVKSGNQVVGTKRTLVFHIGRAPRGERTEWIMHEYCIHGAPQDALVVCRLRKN
Procedure, shortened: as §1

Chain of GST-NTL6(1-168) (Q9SCK6 1-168): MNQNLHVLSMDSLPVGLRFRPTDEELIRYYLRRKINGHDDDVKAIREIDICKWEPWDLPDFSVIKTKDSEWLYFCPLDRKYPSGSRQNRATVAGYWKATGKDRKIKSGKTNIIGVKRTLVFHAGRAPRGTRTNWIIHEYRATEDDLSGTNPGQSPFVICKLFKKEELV

Row | Sequence | binding signal [1] | binding signal [2] | binding signal [3] | binding signal [4] | binding signal [5] | binding signal [6] | binding signal [7] | binding signal [8] | binding signal [9] | binding signal [10] | binding signal [11] | binding signal [12]
1 | AATGCCGT | 0.335 E-score | 0.0523 E-score | 0.428 E-score | 0.391 E-score | 0.342 E-score | 0.365 E-score | 0.366 E-score | 0.114 E-score | 0.0974 E-score | 0.407 E-score | 0.4 E-score | –
2 | GCGTAATA | 0.318 E-score | 0.0582 E-score | 0.0565 E-score | 0.189 E-score | 0.0519 E-score | 0.324 E-score | 0.109 E-score | 0.306 E-score | 0.422 E-score | 0.203 E-score | 0.246 E-score | –
3 | AATACGCA | 0.411 E-score | 0.109 E-score | 0.196 E-score | 0.293 E-score | 0.142 E-score | 0.431 E-score | 0.221 E-score | 0.206 E-score | 0.356 E-score | 0.314 E-score | 0.259 E-score | –
4 | GTTTCGTA | 0.375 E-score | 0.0501 E-score | 0.0919 E-score | 0.15 E-score | 0.173 E-score | 0.405 E-score | 0.185 E-score | 0.163 E-score | 0.318 E-score | 0.293 E-score | 0.124 E-score | 0.0561 E-score
5 | TAGCGTAA | 0.453 E-score | 0.123 E-score | 0.0774 E-score | 0.173 E-score | 0.281 E-score | 0.454 E-score | 0.221 E-score | 0.412 E-score | 0.492 E-score | 0.297 E-score | 0.347 E-score | –
6 | ATACGAAA | 0.393 E-score | 0.184 E-score | 0.166 E-score | 0.202 E-score | 0.259 E-score | 0.421 E-score | 0.251 E-score | 0.271 E-score | 0.239 E-score | 0.296 E-score | 0.205 E-score | –
7 | AAGCGTAA | 0.214 E-score | 0.0576 E-score | 0.168 E-score | 0.0793 E-score | 0.175 E-score | 0.3 E-score | 0.119 E-score | 0.212 E-score | 0.426 E-score | 0.13 E-score | 0.115 E-score | –
